From PubChem
rTrxR1 inhibitor: inhibitors of rat thioredoxin reductase 1; 390,000 tested, 1% active; AID 588453; Potency, µM (series often up to 114 µM), most hits filed as inhibitors; recombinant rTrxR1, NADPH fluorescence consumption, selenite substrate; O89049; also: nearly all actives have a fitted effect of over 65% in size
Target sequence (O89049 whole entry, looked up): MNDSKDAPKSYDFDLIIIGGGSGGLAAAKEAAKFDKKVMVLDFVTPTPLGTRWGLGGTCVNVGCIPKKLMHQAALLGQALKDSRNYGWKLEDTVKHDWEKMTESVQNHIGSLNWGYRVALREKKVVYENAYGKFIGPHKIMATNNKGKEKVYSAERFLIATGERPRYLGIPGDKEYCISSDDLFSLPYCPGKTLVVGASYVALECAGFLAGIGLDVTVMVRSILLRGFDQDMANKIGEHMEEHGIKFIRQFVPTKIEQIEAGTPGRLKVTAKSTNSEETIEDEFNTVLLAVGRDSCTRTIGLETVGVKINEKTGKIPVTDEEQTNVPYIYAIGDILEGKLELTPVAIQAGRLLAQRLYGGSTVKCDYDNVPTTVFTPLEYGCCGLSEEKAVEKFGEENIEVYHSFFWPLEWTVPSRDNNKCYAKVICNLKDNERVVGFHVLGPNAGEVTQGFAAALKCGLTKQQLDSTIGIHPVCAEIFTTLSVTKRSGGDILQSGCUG
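Rat TrxR1 (90 nM in the dispensed reagent) was pre-reduced with 400 uM NADPH for 5 min at room temperature, then incubated with compound for 15 min. After 400 uM selenite was added, NADPH fluorescence (Ex 340/Em 450 nm) was followed for 8 min.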
PI4K2A block: PI4K2A (human) kinase inhibition. AID 1346378. purified PI4K2A, ADP-Glo luminescence, 1 h; active compounds read low. Q9BTU6. 420,000 tested, 0.13% active. activity change, negative = inhibition, % at 76.9 µM; in the data active = activity change below about -50%; inconclusive = mostly about -30% to -49%
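In this quantitative HTS, ADP production by PI4K2A was quantified luminescently after 1 h at ambient temperature; 100 microM adenosine served as plate-quality control.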
GALK inhibitor: blocks human galactokinase activity; P51570; Purified GALK, Kinase-Glo residual ATP luminescence; Potency, µM (highest dose often 57.5 µM), most hits filed as inhibitors; 270,000 tested, 0.007% active
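The enzyme phosphorylates galactose (100 uM) using ATP (35 uM); inhibition is detected as higher residual ATP, quantified by bioluminescence after 1 h reaction at room temperature, pH 8.0.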
TrxR1 substrate: rat thioredoxin reductase 1 substrate activity; purified TrxR1 substrate turnover, NADPH consumption readout; Potency, µM (highest dose often 114 µM); 390,000 tested, 0.01% active; also: nearly all actives have a fitted effect of over 50% in size
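Rat TrxR1, dispensed at 90 nM, was prereduced with 400 uM NADPH (final) for 5 min at ~22 deg C, then incubated with compound 15 min before 400 uM selenite. A first-read NADPH fluorescence drop versus no-compound background flagged substrates.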
Numbers stand for hits; i = inactive; ? = inconclusive; nt = no result given; [ ] = another dose, or the depositor's remark. The list is not random: actives were taken first. Their share in the collection is about 1.1%. Unless noted, calls follow the shape of the dose curve; as a rule, active = well fitted curve in the direction sought with a large enough effect; inconclusive = small, poorly fitted or top-dose-only effect, or another doubt; inactive = no such curve, though single readings can be large; an effect the other way counts as inactive or inconclusive.

SMILES	rTrxR1 inhibitor	PI4K2A block	GALK inhibitor	TrxR1 substrate
O=[N+]([O-])c1cc(S(=O)(=O)C(F)(F)F)ccc1Sc1nc2ccccc2s1	1.6µM	i	i	i
O=C(O)COC(=O)Cc1ccccc1Nc1c(Cl)cccc1Cl	i	i	nt	i
O=C(Nc1noc2ccccc12)c1ccc(F)cc1	i	-56	nt	i
Cc1nc2cc(NC(=O)N3CCN(c4ccccn4)CC3)ccc2o1	i	i	i	i
NC(=O)c1ccccc1NC(=O)Cn1nc(Cc2cccnc2)c2ccccc2c1=O	i	i	nt	i
Cc1ccc(S(=O)(=O)CCC(=O)Nc2cc(Cl)ccc2-n2cncn2)cc1	13µM	i	nt	i
CCOc1ccc2c(c1)n([O-])c1c([n+]2=O)CCCC1	50.1µM	i	i	i
COc1ccc(N2C(=O)CS(=O)(=O)C23C(=O)N(Cc2ccc(F)cc2)c2ccc(C)cc23)cc1 (stereo not given)	i	i	nt	i
Cc1ccc(NC(=O)CSc2nc(-c3cccs3)nc3cc(=O)[nH]n23)cc1	i	i	nt	i
O=C(NC1CCCC1)C(c1ccc(F)cc1)N(Cc1ccc(F)cc1)C(=O)CCl (stereo not given)	39.8µM	i	i	i
COc1cc(C(=O)NC(=S)Nc2cccc3nc(C)ccc23)cc(OC)c1OC	i	i	i	i
CC(=O)Nc1nc2n(n1)C(c1ccccc1)C=C(c1ccccc1)N2 (stereo not given)	40µM	i	i	i
Cc1onc(-c2ccccc2)c1C(=O)Cl	nt	i	nt	nt
Cn1c(/C=C/c2ccc([N+](=O)[O-])o2)nc2ccccc2c1=O	10µM	i	i	i
COc1ccc(OC)c2sc(N(CCCN(C)C)C(=O)CCS(=O)(=O)c3ccccc3)nc12	2.82µM	i	nt	i
O=S(=O)(CS(=O)(=O)c1ccccc1)c1ccccc1	11µM	i	nt	i
C#CCOCCOCCOCCNc1nc(N2CCN(C(=O)Cn3cc(CCCN=C(N)N)nn3)CC2)nc(N2CCN(C(=O)[C@H]([C@@H](C)O)n3cc(CCCCN)nn3)CC2)n1	71µM	i	nt	i
O=c1c(C(c2ccc(O)cc2)c2c(O)nc3n(c2=O)CCCS3)c(O)nc2n1CCCS2	3.5µM	?	i	i
COC(CN(C(=O)CCl)C(C(=O)NC1CCCCC1)c1ccc(C)cc1)OC (stereo not given)	39.8µM	i	i	i
Cc1[nH]c2ccccc2c1C(c1ccccn1)c1c(C)[nH]c2ccccc12	40µM	i	i	i
Cc1ccc(-c2csc(NC(=O)c3cccc(N4C(=O)CCC4=O)c3)n2)o1	20µM	i	i	i
C=CCn1c(SCC(=O)NCC2CCCO2)nc2scc(-c3ccco3)c2c1=O (stereo not given)	i	i	i	i
O=C(CS(=O)c1ccc(C(F)(F)F)cc1[N+](=O)[O-])Oc1ccc(Cl)cc1 (stereo not given)	50µM	i	i	i
CC1CCN(C(=O)Nc2ccc3nc(-c4ccco4)c(-c4ccco4)nc3c2)CC1	4µM	nt	nt	i
CCOC(=O)C1CCCN(C(=O)Cn2ncc3c(C)n(Cc4ccccc4F)c(C)c3c2=O)C1 (stereo not given)	i	i	nt	i
SMILES	rTrxR1 inhibitor	PI4K2A block	GALK inhibitor	TrxR1 substrate
O=C1N/C(=C/c2ccc(N3CCCC3)cc2)C(=O)N1c1ccccc1	i	i	i	i
COC(=O)CN1C(=O)CSc2ccc(S(=O)(=O)Nc3cccc(Br)c3)cc21	i	i	nt	i
CN(C)c1ccc(/C=C/c2ccc3c4ccccc4ccc3[n+]2-c2ccccc2)cc1	i	-54	i	i
COC(=O)N1C(=O)[C@@](c2ccccc2)(C2CCCCC2)N1C(=O)OC	45µM	i	nt	i
COc1ccc2nc3sc(C(=O)N4CCN(c5ccc(F)cc5)CC4)cc3cc2c1	i	i	nt	i
COc1ccc2nc(SCc3ncc(C)c(OC)c3C)[nH]c2c1	nt	i	nt	nt
COc1ccc2nc(Cl)c(C3CC(c4ccco4)=NN3C(=O)CCCC(=O)O)cc2c1 (stereo not given)	39.8µM	i	i	i
COc1cc(NC(=O)c2nnn(CC(=O)Nc3cc(C)ccc3C)c2N)cc(OC)c1	i	i	nt	i
Cc1ccc(OCc2cnc(Cl)s2)c(C)c1	i	i	i	i
O=C(CCOc1ccccc1)N(Cc1cccnc1)c1nc2c(F)cc(F)cc2s1	?	i	nt	i
COC(=O)N1C(=O)[C@@](Cc2ccccc2)(c2ccccc2)N1C(=O)OC	?	i	nt	i
O=C1/C(=C/c2ccc(N3CCOCC3)o2)SC(=Nc2ccccc2)N1CCc1c[nH]c2ccccc12	10µM	i	i	i
Cc1cc(C)c(NC(=O)CN2C(=O)CCSc3ccc(S(=O)(=O)N4CCCC4)cc32)c(C)c1	i	i	nt	i
